# PubChem BioAssay (NCI)
# “And” between values parts separate entries of the source, which are not always exact repeats. Identical values can stand only once. This is part of a sample that, as a whole, favours compounds with a hit. Of some 83,000 tested, about 20% had one in any assay.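 Each cell line was grown in a 96-well plate and treated with one concentration of compound for 48 hours. Values below 10 were considered active.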 The source made the active and inactive calls.
# Columns and labels:
# Experiment in all cases: NCI-60 one-dose screen, 48 h (100 = growth as untreated, 0 = no growth, -100 = all killed)
# SK-MEL-2 melanoma = tested on: SK-MEL-2 melanoma
# EKVX NSCLC = tested on: EKVX NSCLC
# SN12C renal = tested on: SN12C renal
# UO-31 renal = tested on: UO-31 renal
# TK-10 renal = conditions: 10 µM unless noted
# ACHN renal = conditions: 10 µM unless noted
# CAKI-1 renal = conditions: 10 µM unless noted
# A498 renal = tested on: A498 renal
# HL-60(TB) leukemia = conditions: 10 µM unless noted
# CCRF-CEM leukemia = tested on: CCRF-CEM leukemia
# MOLT-4 leukemia = tested on: MOLT-4 leukemia
# SR leukemia = conditions: 10 µM unless noted
# RPMI-8226 leukemia = tested on: RPMI-8226 leukemia
# OVCAR-8 ovarian = tested on: OVCAR-8 ovarian
# OVCAR-5 ovarian = tested on: OVCAR-5 ovarian
# OVCAR-4 ovarian = tested on: OVCAR-4 ovarian
# SK-OV-3 ovarian = tested on: SK-OV-3 ovarian
# IGROV1 ovarian = tested on: IGROV1 ovarian
# OVCAR-3 ovarian = tested on: OVCAR-3 ovarian
# HS 578T breast = tested on: HS 578T breast
compound,measurement,setting,value
O=[N+]([O-])c1cc(Cl)c(Cl)cc1Cl,growth,SK-MEL-2 melanoma; 10 µM unless noted,143% (inactive) and 119% (inactive)
same,growth,EKVX NSCLC; 10 µM unless noted,106% (inactive) and 113% (inactive)
same,growth,SN12C renal; 10 µM unless noted,94.6% (inactive) and 108% (inactive)
same,growth,UO-31 renal; 10 µM unless noted,104% (inactive) and 95.4% (inactive)
same,growth,TK-10 renal,120% (inactive)
same,growth,ACHN renal,104% (inactive) and 109% (inactive)
same,growth,CAKI-1 renal,100% (inactive) and 107% (inactive)
same,growth,A498 renal; 10 µM unless noted,104% (inactive)
same,growth,HL-60(TB) leukemia,114% (inactive)
same,growth,CCRF-CEM leukemia; 10 µM unless noted,105% (inactive) and 106% (inactive)
same,growth,MOLT-4 leukemia; 10 µM unless noted,102% (inactive) and 103% (inactive)
same,growth,SR leukemia,86.5% (inactive) and 108% (inactive)
same,growth,RPMI-8226 leukemia; 10 µM unless noted,97.4% (inactive) and 112% (inactive)
same,growth,OVCAR-8 ovarian; 10 µM unless noted,108% (inactive)
same,growth,OVCAR-5 ovarian; 10 µM unless noted,110% (inactive) and 99.6% (inactive)
same,growth,OVCAR-4 ovarian; 10 µM unless noted,108% (inactive) and 113% (inactive)
same,growth,SK-OV-3 ovarian; 10 µM unless noted,123% (inactive) and 110% (inactive)
same,growth,IGROV1 ovarian; 10 µM unless noted,111% (inactive) and 109% (inactive)
same,growth,OVCAR-3 ovarian; 10 µM unless noted,119% (inactive)
same,growth,HS 578T breast; 10 µM unless noted,95.9% (inactive)
COc1ccc(/C=C(/C)[N+](=O)[O-])cc1OC,growth,SK-MEL-2 melanoma; 10 µM unless noted,8.73% (active) and 0.617% (active)
same,growth,EKVX NSCLC; 10 µM unless noted,65.6% (inactive) and 84.6% (inactive)
same,growth,SN12C renal; 10 µM unless noted,-1.3% (active) and 25.2% (inactive)
same,growth,UO-31 renal; 10 µM unless noted,-63.9% (active) and -93.1% (active)
same,growth,TK-10 renal,-49.9% (active) and 70.4% (inactive)
same,growth,ACHN renal,-1.7% (active) and -73% (active)
same,growth,CAKI-1 renal,-6.27% (active) and -71.9% (active)
same,growth,A498 renal; 10 µM unless noted,112% (inactive) and 97.9% (inactive)
same,growth,HL-60(TB) leukemia,-14.7% (active) and -26% (active)
same,growth,CCRF-CEM leukemia; 10 µM unless noted,0.7% (active) and 20.8% (inactive)
same,growth,MOLT-4 leukemia; 10 µM unless noted,0.86% (active) and -1.19% (active)
same,growth,SR leukemia,-21.8% (active) and -5.49% (active)
same,growth,RPMI-8226 leukemia; 10 µM unless noted,-17.9% (active) and -7.74% (active)
same,growth,OVCAR-8 ovarian; 10 µM unless noted,6.5% (active)
same,growth,OVCAR-5 ovarian; 10 µM unless noted,91.4% (inactive) and 66.7% (inactive)
same,growth,OVCAR-4 ovarian; 10 µM unless noted,32.7% (inactive)
same,growth,SK-OV-3 ovarian; 10 µM unless noted,112% (inactive) and 108% (inactive)
same,growth,IGROV1 ovarian; 10 µM unless noted,10.8% (inactive) and -20.9% (active)
same,growth,OVCAR-3 ovarian; 10 µM unless noted,-94.1% (active) and -99.7% (active)
CO[C@H]1[C@H](O[C@@H]2C[C@@H]3C/C=C/C(=O)O[C@@H](CO)C[C@H](O)[C@@H]4C[C@H](C)[C@H](C/C=C\C=C\[C@H](C)C[C@H](C2)O3)O4)O[C@@H](C)[C@H](O)[C@H]1O,growth,SK-MEL-2 melanoma; 10 µM unless noted,68.8% (inactive)
same,growth,EKVX NSCLC; 10 µM unless noted,28.7% (inactive)
same,growth,SN12C renal; 10 µM unless noted,62.6% (inactive)
same,growth,UO-31 renal; 10 µM unless noted,33.3% (inactive)
same,growth,TK-10 renal,32.2% (inactive)
same,growth,ACHN renal,66.4% (inactive)
same,growth,CAKI-1 renal,61.6% (inactive)
same,growth,A498 renal; 10 µM unless noted,60.6% (inactive)
same,growth,HL-60(TB) leukemia,33.2% (inactive)
same,growth,CCRF-CEM leukemia; 10 µM unless noted,58.7% (inactive)
same,growth,MOLT-4 leukemia; 10 µM unless noted,43.8% (inactive)
same,growth,SR leukemia,85.2% (inactive)
same,growth,RPMI-8226 leukemia; 10 µM unless noted,28.1% (inactive)
same,growth,OVCAR-8 ovarian; 10 µM unless noted,42.6% (inactive)
same,growth,OVCAR-5 ovarian; 10 µM unless noted,71.2% (inactive)
same,growth,OVCAR-4 ovarian; 10 µM unless noted,30.1% (inactive)
same,growth,SK-OV-3 ovarian; 10 µM unless noted,54% (inactive)
same,growth,IGROV1 ovarian; 10 µM unless noted,71% (inactive)
same,growth,OVCAR-3 ovarian; 10 µM unless noted,60.2% (inactive)
same,growth,HS 578T breast; 10 µM unless noted,95.1% (inactive)
CC(=O)OCC1OC([S-])C(OC(C)=O)C(OC(C)=O)C1OC(C)=O.[Au+].c1ccc(CN2[CH-]N(Cc3ccccc3)C(c3ccccc3)=C2c2ccccc2)cc1,growth,SK-MEL-2 melanoma; 4.75 µM,-22.7% (active)
same,growth,SK-MEL-2 melanoma; 10 µM,-30.8% (active)
same,growth,EKVX NSCLC; 4.75 µM,8.29% (active)
same,growth,EKVX NSCLC; 10 µM,-13.6% (active)
same,growth,SN12C renal; 4.75 µM,-15.1% (active)
same,growth,SN12C renal; 10 µM,-49% (active)
same,growth,UO-31 renal; 4.75 µM,3.56% (active)
same,growth,UO-31 renal; 10 µM,-70.5% (active)
same,growth,A498 renal; 4.75 µM,-14.7% (active)
same,growth,A498 renal; 10 µM,50.4% (inactive)
same,growth,HL-60(TB) leukemia,-43.5% [4.75 µM] (active)
same,growth,CCRF-CEM leukemia; 4.75 µM,-21% (active)
same,growth,CCRF-CEM leukemia; 10 µM,17.4% (inactive)
same,growth,MOLT-4 leukemia; 4.75 µM,3.9% (active)
same,growth,MOLT-4 leukemia; 10 µM,13.5% (inactive)
same,growth,RPMI-8226 leukemia; 4.75 µM,-20.5% (active)
same,growth,RPMI-8226 leukemia; 10 µM,-4.74% (active)
same,growth,OVCAR-8 ovarian; 4.75 µM,3.93% (active)
same,growth,OVCAR-8 ovarian; 10 µM,22.3% (inactive)
same,growth,OVCAR-5 ovarian; 4.75 µM,24.2% (inactive)
same,growth,OVCAR-5 ovarian; 10 µM,72.2% (inactive)
same,growth,OVCAR-4 ovarian; 4.75 µM,12.6% (inactive)
same,growth,OVCAR-4 ovarian; 10 µM,34.2% (inactive)
same,growth,SK-OV-3 ovarian; 4.75 µM,-13.2% (active)
same,growth,SK-OV-3 ovarian; 10 µM,70.4% (inactive)
same,growth,IGROV1 ovarian; 4.75 µM,-33.7% (active)
same,growth,IGROV1 ovarian; 10 µM,-67.2% (active)
same,growth,OVCAR-3 ovarian; 4.75 µM,-44.3% (active)
same,growth,OVCAR-3 ovarian; 10 µM,-95.7% (active)
same,growth,HS 578T breast; 4.75 µM,10% (inactive)
same,growth,HS 578T breast; 10 µM,28.5% (inactive)
CC12CCC3C4CCC(=O)C=C4CCC3C1CC1CC(=O)OC12 (stereo not given),growth,SK-MEL-2 melanoma; 10 µM unless noted,104% (inactive)
same,growth,EKVX NSCLC; 10 µM unless noted,110% (inactive)
same,growth,SN12C renal; 10 µM unless noted,93.8% (inactive)
same,growth,UO-31 renal; 10 µM unless noted,85.5% (inactive)
same,growth,TK-10 renal,89.8% (inactive)
same,growth,ACHN renal,103% (inactive)
same,growth,CAKI-1 renal,102% (inactive)
same,growth,A498 renal; 10 µM unless noted,98.9% (inactive)
same,growth,HL-60(TB) leukemia,105% (inactive)
same,growth,CCRF-CEM leukemia; 10 µM unless noted,102% (inactive)
same,growth,MOLT-4 leukemia; 10 µM unless noted,95.6% (inactive)
same,growth,SR leukemia,90.6% (inactive)
same,growth,RPMI-8226 leukemia; 10 µM unless noted,94.3% (inactive)
same,growth,OVCAR-8 ovarian; 10 µM unless noted,97.2% (inactive)
same,growth,OVCAR-5 ovarian; 10 µM unless noted,107% (inactive)
same,growth,OVCAR-4 ovarian; 10 µM unless noted,103% (inactive)
same,growth,SK-OV-3 ovarian; 10 µM unless noted,101% (inactive)
same,growth,IGROV1 ovarian; 10 µM unless noted,96.7% (inactive)
same,growth,OVCAR-3 ovarian; 10 µM unless noted,101% (inactive)
same,growth,HS 578T breast; 10 µM unless noted,95.7% (inactive)
